Data on 31 molecules can be found in PubChem BioAssay AID1490 (National Center for Advancing Translational Sciences (NCATS), 2009).

SMILES strings stand for the structures. “And” between values parts separate entries of the source, which are not always exact repeats. Equal entries are not always repeated. Hit rate of the full screen: of about 310,000 compounds, about 11,000 (3.5%) were called active. Roughly 4% stayed inconclusive and do not appear here. This is one part of a sample in which actives are shown more often than they occur. Calls follow the shape of the dose curve; as a rule, active = well fitted inhibition curve with a large enough effect; inconclusive = small, poorly fitted or top-dose-only effect, or another doubt; inactive = no such curve, though single readings can be large or run the other way.
Potency is read from the fitted curve at half-maximal effect.

The assay concerns the target 4'-phosphopantetheinyl transferase ffp (Bacillus subtilis) (UniProt Q9F4F7). Kind of assay: qHTS Assay for Inhibitors of Bacillus subtilis Sfp phosphopantetheinyl transferase (PPTase).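 Also: the enzyme is Sfp with the accession as filed and its product quenches rhodamine fluorescence.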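 As to largest response in the series, negative = inhibition: 0% = enzyme reaction without inhibitor and -100% = no enzyme wells.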 The settings on record: Biochemical Sfp PPTase activity. In short, it runs like this: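 After 15 min at room temperature with compound, 15 nM Sfp received 5 uM rhodamine-CoA plus 12.5 uM BHQ-2-ybbR (50 mM Hepes pH 7.6, 10 mM MgCl2). Rate came from the fluorescence difference over 30 min, ex 525/em 598 nm.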
(In general: qHTS replaces the single test concentration by a dilution series.)
For `COc1ccccc1Oc1nc(-c2cccnc2)nc2ccccc12`, the largest response in the series, negative = inhibition was -13.5% (inactive).
The same measure, in the same setting: in the case of `COc1ccc(CNc2nc3c(c(=O)[nH]c(=O)n3C)n2Cc2ccccc2)cc1` it was 11.4% (inactive); in that of `COc1cccc(CC(=O)N2CCc3nc(COc4ccccc4)c4c(c3C2)CO[C@@H](C)C4)c1`, -1.37% (inactive).
Still for that read-out and setting: in the case of `CCC(=O)c1cn(CCOc2ccccc2OC)c2ccccc12` it was 2.97% (inactive); in that of `Cc1ccc(N2CC(C(=O)NCCS(=O)(=O)N3CCN(c4ccccc4)CC3)CC2=O)cc1` (stereo unspecified), 5.68% (inactive).
Still for that read-out and setting: the figure for `Cc1cc(Nc2ccccc2)n(C(=O)c2ccc(N)cc2)n1` is -8.73% (inactive).
As to `Cc1ccc(NN=Nc2nc3c([nH]2)c(=O)n(C)c(=O)n3C)cc1`, the Potency was 25.1 µM (active).
For the molecule `CN(CC(=O)Nc1c(Cl)cccc1Cl)C(=O)c1ccncc1`, the largest response in the series, negative = inhibition was 13.1% (inactive).
Still for that read-out and setting: in the case of `Cc1cc(NCc2cccnc2)no1` it was 1.54% (inactive); in that of `O=C(NCc1cc(F)cc(C(F)(F)F)c1)C1CCC(=O)N(C2CCCC2)C1` (stereo unspecified), 6.77% (inactive).
On the same count and under the same terms, in the case of `COc1ccc(/C=N/NC(=O)c2cccc(C(F)(F)F)c2)cc1` it was -22% (inactive); in that of `CCN(CC)CCC(c1ccc2c(c1)OCO2)c1c(OC)cc(OC)c2c(-c3ccccc3)cc(=O)oc12` (stereo unspecified), -27% (inactive) and -23.4% (inactive); in that of `Cc1onc(C(=O)NN)c1C(=O)N1CCN(C(c2ccccc2)c2ccccc2)CC1`, 1.91% (inactive).
Take `O=C(Cn1cnc2ccccc21)N/N=C/c1ccco1`: the largest response in the series, negative = inhibition was 15.1% (inactive).
Take `CN(C)c1nc(NN)nc(Nc2ccc(F)cc2)n1`: the largest response in the series, negative = inhibition was -5.52% (inactive).
Same read-out and setting: the figure for `COc1ccc(CCNC(=O)NS(=O)(=O)c2ccc(C)cc2)cc1OC` is 17.5% (inactive); for `Cc1ccc(-c2csc(NC3OC(=O)c4ccccc43)n2)cc1` (stereo unspecified) it is 7.08% (inactive).
For the molecule `Oc1oc(-c2ccccc2Br)nc1/C=N/c1ccccn1`, the largest response in the series, negative = inhibition is -0.12% (inactive).
In the case of `COC(=O)c1cc(C)sc1NC(=O)CC1Nc2ccccc2NC1=O` (stereo unspecified), the Potency is 79.4 µM (active).
Same read-out and setting: the figure for `COCCn1nnnc1C(c1cc2ccc(OC)cc2[nH]c1=O)N1CCc2ccccc2C1` (stereo unspecified) is 12.6 µM (active).
On to `Cc1ccc(-c2ccnc3[nH]n(-c4ccccc4)c(=O)c23)cc1`, for which the largest response in the series, negative = inhibition was 9.66% (inactive).
The same measure, in the same setting: in the case of `CCc1ccc2nc(N(CCCN(C)C)C(=O)c3ccc4c(c3)OCCO4)sc2c1` it was -7.75% (inactive).
As to `O=C(N/N=C/c1ccc(O)c2ccccc12)c1cccnc1`, the largest response in the series, negative = inhibition was 7.11% (inactive).
The same measure, in the same setting: in the case of `COc1ccc(C(=O)c2c(C)c(CCC#N)n3ccccc23)c(OC)c1` it was 0.761% (inactive); in that of `CCC(C)NC(=O)C1c2ccccc2C(=O)N1Cc1ccccc1` (stereo unspecified), 0.907% (inactive); in that of `COc1ccc2[nH]c(=O)c(C3c4cc(OC)c(OC)cc4CCN3C(=O)c3ccco3)cc2c1` (stereo unspecified), -2.97% (inactive).
Same read-out and setting: in the case of `O=C(Nc1ccccc1Cl)Nc1cccc2cccnc12` it was 2.31% (inactive).
As for `COc1ccc(CCN2C(=O)CC(N3CCC(C(N)=O)CC3)C2=O)cc1OC` (stereo unspecified), the Potency was 50.1 µM (active).
Consider `CCc1ccc(-c2cc(C(=O)NCc3ccco3)c3ccccc3n2)s1`, for which the Potency is 31.6 µM (active).
On to `CCOc1ccc2nc(N(CCN(C)C)C(=O)c3ccc4ccccc4c3)sc2c1`, for which the Potency is 79.4 µM (active).
In the case of `CCN(CC)c1ccc(NC(=O)CCc2nnc3ccc(N4CCCCC4)nn23)c(C)c1`, the largest response in the series, negative = inhibition is 2.26% (inactive).
